{
  "source": "paper PMC7819943",
  "about": "“Rice protein-binding microarrays: a tool to detect cis-acting elements near promoter regions in rice”",
  "note": "Over roughly 35,000 sequences, “fluorescence intensity (a.u.)” has its median near 10,000; the highest 2% begin near 52,000. The sample as a whole holds a higher share of the highest values than the screen did.",
  "data": [
    {"molecular_target": "T1, OsWOX13 (Oryza sativa, UniProt Q5QMM3 1-267)", "T1 sequence": "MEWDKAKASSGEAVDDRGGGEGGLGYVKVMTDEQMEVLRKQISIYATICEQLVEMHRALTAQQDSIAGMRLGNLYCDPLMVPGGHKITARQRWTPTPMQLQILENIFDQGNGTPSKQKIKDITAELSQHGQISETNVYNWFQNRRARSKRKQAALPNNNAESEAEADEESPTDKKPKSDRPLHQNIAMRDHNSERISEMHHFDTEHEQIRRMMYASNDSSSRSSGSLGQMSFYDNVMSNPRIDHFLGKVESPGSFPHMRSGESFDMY", "assay": "protein-binding microarray (RPBM); PBS, 2% BSA, 51.3 ng/ul salmon testes DNA, 50 uM zinc acetate, 200 nM TF, 25 C, 1 h; high values mean tight binding", "settings": "protein: recombinant; tags: N-terminal polyhistidine and DsRed monomer fusion (pET32a); label: CyDye5-dUTP incorporated in the synthesized complementary strand; 3' TTTTT single-stranded linker to array surface; dsDNA, one strand shown", "summary_of_the_method": "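Polyhistidine-tagged DsRed fusions of transcription factors, joined at the N-terminus, were expressed in E. coli BL21-CodonPlus and isolated on Ni–NTA. They were incubated at 200 nM for 1 h at 25 °C on a custom Agilent array, double-stranded and BSA-blocked, in PBS with 2% BSA, salmon testes DNA and 50 µM zinc acetate. The binding signal is per-feature fluorescence intensity (arbitrary units) read on an Axon 4000B scanner after washing.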", "values": [
      {"sequence": "TACTGATGAGCCACTGACGGGTGGGGCCAGTTGACTGACACGGAGTCACCTAGTGCAG", "binding signal": "6930 fluorescence intensity (a.u.)"},
      {"sequence": "GCAGATTAGTCGTTAGTGGTGACAGAAACGGCAAAAGTGGCGGAGTCACCTAGTGCAG", "binding signal": "6220 fluorescence intensity (a.u.)"},
      {"sequence": "CTCCGATTAATGTGGAAATTTCTAACCTCTACAGCGAACGCGGAGTCACCTAGTGCAG", "binding signal": "6190 fluorescence intensity (a.u.)"},
      {"sequence": "TTTCTAATTTCTTTCAGCATCGTATTAATGTCGATATTAACGGAGTCACCTAGTGCAG", "binding signal": "3250 fluorescence intensity (a.u.)"},
      {"sequence": "GCGAAATTAATCTTTTGGTTGTTTCTACCTTTGCTCTGATCGGAGTCACCTAGTGCAG", "binding signal": "5540 fluorescence intensity (a.u.)"},
      {"sequence": "TTCGTGATTTATATAAAACATTCCCATGTTGAAACCCTAACGGAGTCACCTAGTGCAG", "binding signal": "15400 fluorescence intensity (a.u.)"},
      {"sequence": "GTGTTGTGATTCAATTAATTTGGCAGACACCAATTTGCTGCGGAGTCACCTAGTGCAG", "binding signal": "23200 fluorescence intensity (a.u.)"},
      {"sequence": "TACTTTGATTTGCACACAATCAAATGTACAGTAGTACATGCGGAGTCACCTAGTGCAG", "binding signal": "28500 fluorescence intensity (a.u.)"},
      {"sequence": "TTAAATCAATAATTAAATATATTTTCATAATAAATTTGTGCGGAGTCACCTAGTGCAG", "binding signal": "27500 fluorescence intensity (a.u.)"},
      {"sequence": "GTTTTAAATTAATATATCTCGCGGAATATTAGAGCAAACGCGGAGTCACCTAGTGCAG", "binding signal": "12600 fluorescence intensity (a.u.)"},
      {"sequence": "TAGTAGATTGATTTCCTTAACCGAATATAGCAGGAATCCGCGGAGTCACCTAGTGCAG", "binding signal": "52900 fluorescence intensity (a.u.)"},
      {"sequence": "GTAGATCAATTTCCTTAACCGAATATAGCAAGAATCCGACCGGAGTCACCTAGTGCAG", "binding signal": "3270 fluorescence intensity (a.u.)"},
      {"sequence": "AAACTTCATTTAGTAGATTGATTTTCTTAACCGAATATAGCGGAGTCACCTAGTGCAG", "binding signal": "9560 fluorescence intensity (a.u.)"},
      {"sequence": "TTGATTGTGTGCAACTGACTTTGTCCCCGTTCTATAATATCGGAGTCACCTAGTGCAG", "binding signal": "8250 fluorescence intensity (a.u.)"},
      {"sequence": "ATGTTAATGCAAAATAAATTAAATACATAGCAAGGTACTACGGAGTCACCTAGTGCAG", "binding signal": "11200 fluorescence intensity (a.u.)"},
      {"sequence": "TGTTATTTCAATCTCAGGATTGAGTGCAAGCAATCTGTTTCGGAGTCACCTAGTGCAG", "binding signal": "4210 fluorescence intensity (a.u.)"},
      {"sequence": "TTCAGTTTCTAGCTGGAAGAGACCTCCTATCATATATTTCCGGAGTCACCTAGTGCAG", "binding signal": "53600 fluorescence intensity (a.u.)"},
      {"sequence": "CCGGATTTCAGTTATTTCCTAATTGCATTTCTATATGGACCGGAGTCACCTAGTGCAG", "binding signal": "9320 fluorescence intensity (a.u.)"},
      {"sequence": "TTTCAGTTATTTCCTAATTATATTTCTATATGGACTTAGTCGGAGTCACCTAGTGCAG", "binding signal": "9980 fluorescence intensity (a.u.)"},
      {"sequence": "AAGATAATGATGTAGACACGCAATCTGCGCGGGCCCACCACGGAGTCACCTAGTGCAG", "binding signal": "6040 fluorescence intensity (a.u.)"},
      {"sequence": "AGATTAGATTTAGATTAGTCCTATGTGTCTCTTGCCGGGTCGGAGTCACCTAGTGCAG", "binding signal": "19100 fluorescence intensity (a.u.)"},
      {"sequence": "GAGAGACGGTTTAATCAAGGAGCAGTTGATGGGAGAGGCGCGGAGTCACCTAGTGCAG", "binding signal": "4550 fluorescence intensity (a.u.)"},
      {"sequence": "CGAGCTTTAATCAATTAATCTGGAGTTTAGTGAATATATTCGGAGTCACCTAGTGCAG", "binding signal": "9200 fluorescence intensity (a.u.)"},
      {"sequence": "ATCTGATTCGTGATTAATTAGTAATTAATTAATCTTTACTCGGAGTCACCTAGTGCAG", "binding signal": "61000 fluorescence intensity (a.u.)"},
      {"sequence": "AATTTAATCTTTAATTAATTTATTTCTCGCCTCTCTTAACCGGAGTCACCTAGTGCAG", "binding signal": "4610 fluorescence intensity (a.u.)"},
      {"sequence": "GTAATTAGCTAATCAATCTTTTCGGCTGTGCTTAATTAACCGGAGTCACCTAGTGCAG", "binding signal": "33500 fluorescence intensity (a.u.)"},
      {"sequence": "ACTTTAATTAGTCGTGATCAATCAATCAATCTGAATCTGTCGGAGTCACCTAGTGCAG", "binding signal": "65100 fluorescence intensity (a.u.)"},
      {"sequence": "GTTTGTGATTAATCTGATTTCGTACTATTAACGTGCAACTCGGAGTCACCTAGTGCAG", "binding signal": "31300 fluorescence intensity (a.u.)"},
      {"sequence": "CCAGTGATCAATTTAGCTCCATTTCACTAGTGCAATCTGTCGGAGTCACCTAGTGCAG", "binding signal": "9160 fluorescence intensity (a.u.)"},
      {"sequence": "CTCAAGCTTAATTAAGCTCGTAATCTCATATAACCTCTTTCGGAGTCACCTAGTGCAG", "binding signal": "57900 fluorescence intensity (a.u.)"},
      {"sequence": "TCGTGATGACAGTTTACTCTTTAAATGAGAGTAATTAACTCGGAGTCACCTAGTGCAG", "binding signal": "17400 fluorescence intensity (a.u.)"},
      {"sequence": "GTAACGGGATGATTGAAGCTACAACGAGAATGGCAACGTCCGGAGTCACCTAGTGCAG", "binding signal": "22200 fluorescence intensity (a.u.)"},
      {"sequence": "AATATAAATTTAGATTAGCAGTGGTAAGAAGAGGGACGTCCGGAGTCACCTAGTGCAG", "binding signal": "22600 fluorescence intensity (a.u.)"},
      {"sequence": "CAAAATATACTAATTTCTTCAAGCAAAGGTCCAGCCCATCCGGAGTCACCTAGTGCAG", "binding signal": "3240 fluorescence intensity (a.u.)"},
      {"sequence": "GAATAGACCGAAATTAATTAAGGCAGTAATCACCCAGATGCGGAGTCACCTAGTGCAG", "binding signal": "16100 fluorescence intensity (a.u.)"},
      {"sequence": "TATTAAGTCTAATTAATCCATGATTAGCCTATGTGATGCTCGGAGTCACCTAGTGCAG", "binding signal": "15300 fluorescence intensity (a.u.)"},
      {"sequence": "GATGATGATGGATGCGATTGACTGATGAGACGTCTGCTAACGGAGTCACCTAGTGCAG", "binding signal": "50300 fluorescence intensity (a.u.)"},
      {"sequence": "CCCTAAATTTCCGCGAAATCAGCAACCGAACACAGATTAGCGGAGTCACCTAGTGCAG", "binding signal": "7110 fluorescence intensity (a.u.)"},
      {"sequence": "TCAATAAATCATAAAACAAATTTATTAAGCCTAATTAATCCGGAGTCACCTAGTGCAG", "binding signal": "14000 fluorescence intensity (a.u.)"},
      {"sequence": "CCTCCTCATCATGGCTTAATTAATTAATACTCCTAGCTGCCGGAGTCACCTAGTGCAG", "binding signal": "29000 fluorescence intensity (a.u.)"},
      {"sequence": "GCTTAATTGAAGGAGCCATGGCAGCTGTCCTCTCCCGCCGCGGAGTCACCTAGTGCAG", "binding signal": "53200 fluorescence intensity (a.u.)"},
      {"sequence": "CGAAGATTGAGTCCTTTGAAGCCGAGCTCTCCATGGCCATCGGAGTCACCTAGTGCAG", "binding signal": "17100 fluorescence intensity (a.u.)"},
      {"sequence": "AGGATTAATTAGGCTTAATAAATTCGTCTCGCAGTTTACACGGAGTCACCTAGTGCAG", "binding signal": "22000 fluorescence intensity (a.u.)"},
      {"sequence": "TCTAGATTTGATCATTTTGACCTCTTGCTCCGTTAGATCTCGGAGTCACCTAGTGCAG", "binding signal": "9940 fluorescence intensity (a.u.)"},
      {"sequence": "GTTAATTAATTAGTTAGTACTAGCAAACATTGGCTAAAGTCGGAGTCACCTAGTGCAG", "binding signal": "55900 fluorescence intensity (a.u.)"},
      {"sequence": "CCTTAATTAACTAACATTCAGTCAGTTAGTCACCGGATAGCGGAGTCACCTAGTGCAG", "binding signal": "52600 fluorescence intensity (a.u.)"},
      {"sequence": "GACTAATTAATAATTAGTTAATTGACTAATCAGGATAATTCGGAGTCACCTAGTGCAG", "binding signal": "46800 fluorescence intensity (a.u.)"},
      {"sequence": "ATTAATTAAGTTACTGTGTTACTCCTAGCTACTCCTCCGTCGGAGTCACCTAGTGCAG", "binding signal": "22600 fluorescence intensity (a.u.)"},
      {"sequence": "CCTTAATTTTCAGTGTTAGTAATTTTCATTAACTAATTCTCGGAGTCACCTAGTGCAG", "binding signal": "16200 fluorescence intensity (a.u.)"},
      {"sequence": "AAAGTTAATCAAATTGACTAATTAGTGCTAGATATGTCCTCGGAGTCACCTAGTGCAG", "binding signal": "60600 fluorescence intensity (a.u.)"},
      {"sequence": "ATCAAATCATATGTTAGATTGATCCTTCAATTAGTTAATTCGGAGTCACCTAGTGCAG", "binding signal": "24400 fluorescence intensity (a.u.)"},
      {"sequence": "TACTAATTTAGAGTATTAAACATAAACTAATAATAAAAGTCGGAGTCACCTAGTGCAG", "binding signal": "9830 fluorescence intensity (a.u.)"},
      {"sequence": "TCTAATTATTTGATATTAGTTATTTTCCTTAACATTCGTGCGGAGTCACCTAGTGCAG", "binding signal": "49900 fluorescence intensity (a.u.)"},
      {"sequence": "TCAATCAATCAATTAATTAGTAATTCAAAGTACTAAACACCGGAGTCACCTAGTGCAG", "binding signal": "40200 fluorescence intensity (a.u.)"},
      {"sequence": "AATTACTACTACTAATTAGCTAGTAGCTAGTTTCTGTGCTCGGAGTCACCTAGTGCAG", "binding signal": "8060 fluorescence intensity (a.u.)"},
      {"sequence": "AGTTAATTAATTAATTAGCTACGTACTCTTGTGCCTCTGTCGGAGTCACCTAGTGCAG", "binding signal": "54900 fluorescence intensity (a.u.)"}
    ]}
  ]
}
